Measured values from PubChem BioAssay.
Values without a mark were called inactive. The source made the active and inactive calls.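 Rule for the calls, unless noted: active = mean inhibition above 46.5%, the solvent-only control mean plus 3 SD; inactive = the rest.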

Columns and labels:
[1] = test system: transactivating tegument protein VP16 (Human herpesvirus 1); experiment: VP16 transactivation reporter inhibitors, counter-screen for SRC2 inhibitor project, cell-based, luminescence, single concentration (AID 652007; in the data active = inhibition above about 36%); conditions: cell-based VP16 transactivation luciferase reporter, at 8.9 µM, hits give high values
[2] = target: Nuclear receptor coactivator 2 (Homo sapiens) (UniProt Q15596); experiment: SRC2 coactivator transcriptional activity inhibitors, confirmation, cell-based, luminescence, HEK293, triplicate (AID 652008); conditions: HEK293 GAL4-SRC2 luciferase reporter, at 8.9 µM, hits give high values;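 note: 0% = DMSO-treated cells and 100% = Gossypol at 36 µM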
Sequence of Nuclear receptor coactivator 2 (Homo sapiens) (Q15596 whole entry, looked up, the tested form may be a part): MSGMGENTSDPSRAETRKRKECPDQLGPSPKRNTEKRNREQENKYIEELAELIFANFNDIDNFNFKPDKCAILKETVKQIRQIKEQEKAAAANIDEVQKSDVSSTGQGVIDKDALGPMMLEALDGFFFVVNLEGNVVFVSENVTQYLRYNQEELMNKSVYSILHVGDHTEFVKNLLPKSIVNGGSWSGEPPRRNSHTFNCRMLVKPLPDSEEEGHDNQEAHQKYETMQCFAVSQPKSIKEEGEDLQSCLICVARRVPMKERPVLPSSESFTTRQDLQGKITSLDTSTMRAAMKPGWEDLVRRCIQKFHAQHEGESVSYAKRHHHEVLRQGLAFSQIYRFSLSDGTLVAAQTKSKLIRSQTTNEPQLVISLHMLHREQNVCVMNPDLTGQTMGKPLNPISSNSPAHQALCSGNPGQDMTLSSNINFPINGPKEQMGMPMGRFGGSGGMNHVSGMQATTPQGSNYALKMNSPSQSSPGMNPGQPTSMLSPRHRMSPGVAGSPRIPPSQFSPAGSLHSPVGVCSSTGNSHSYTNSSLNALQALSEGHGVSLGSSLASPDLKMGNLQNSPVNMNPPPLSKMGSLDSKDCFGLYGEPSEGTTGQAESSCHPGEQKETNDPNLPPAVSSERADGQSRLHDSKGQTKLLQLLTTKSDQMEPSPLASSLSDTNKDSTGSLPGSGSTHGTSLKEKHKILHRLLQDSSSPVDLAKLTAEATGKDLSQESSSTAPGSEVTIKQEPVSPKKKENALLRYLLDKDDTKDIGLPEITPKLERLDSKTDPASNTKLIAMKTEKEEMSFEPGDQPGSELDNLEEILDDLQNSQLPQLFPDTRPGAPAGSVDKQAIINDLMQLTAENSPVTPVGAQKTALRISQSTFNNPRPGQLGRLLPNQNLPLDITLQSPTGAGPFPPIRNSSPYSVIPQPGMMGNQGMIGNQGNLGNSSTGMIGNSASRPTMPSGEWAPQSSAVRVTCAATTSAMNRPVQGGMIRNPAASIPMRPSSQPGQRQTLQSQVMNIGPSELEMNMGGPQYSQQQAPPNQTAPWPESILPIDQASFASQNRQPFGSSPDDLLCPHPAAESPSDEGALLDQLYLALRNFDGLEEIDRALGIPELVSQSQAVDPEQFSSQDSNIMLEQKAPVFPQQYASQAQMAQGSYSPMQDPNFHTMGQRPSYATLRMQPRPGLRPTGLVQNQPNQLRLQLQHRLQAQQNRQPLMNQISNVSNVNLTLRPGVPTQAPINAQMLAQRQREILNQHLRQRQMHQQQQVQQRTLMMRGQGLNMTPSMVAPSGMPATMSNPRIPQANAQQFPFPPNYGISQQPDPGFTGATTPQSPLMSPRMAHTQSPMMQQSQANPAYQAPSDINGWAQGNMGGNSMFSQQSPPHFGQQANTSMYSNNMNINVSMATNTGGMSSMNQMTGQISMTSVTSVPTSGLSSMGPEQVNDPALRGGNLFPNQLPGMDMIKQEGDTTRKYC

SMILES | inhibition [1] | inhibition [2]
COC(=O)c1ccc(Sc2nnnn2-c2ccccc2)c([N+](=O)[O-])c1 | 20.1% | 48.2% (active)
Cc1cc(-c2ccccc2)n(-c2cc(N/N=C/c3ccccc3O)ncn2)n1 | -0.63% | 51.5% (active)
COc1cccc(-c2ncn(CCc3ccccc3OC)c2CC(C)C)c1 | -2.53% | 18.6%
Cc1ccc(NC(=O)c2nc(S(=O)(=O)Cc3ccccc3)ncc2Cl)cc1 | 56.5% (active) | 74.4% (active)
Cc1ccc(NC(=O)c2ccc(NC(=O)C3CCCCC3C(=O)O)cc2)cc1 (stereo unspecified) | -56% | -17.6%
C=C(C)C(=O)OC1(C(F)(F)F)Oc2cc(C)ccc2NC1=O (stereo unspecified) | -6.48% | 17.5%
CCn1cc(S(=O)(=O)Nc2ccc3c(c2)OCCO3)cn1 | -3.8% | 48.4% (active)
O=C(O)CCC(=O)Nc1ccc(C(=O)OC2CCCCC2)cc1 | 11.1% | 29.4%
CN1/C(=C/C=C/c2n(C)c3cc([N+](=O)[O-])c([N+](=O)[O-])cc3[n+]2C)C(C)(C)c2ccccc21 | 3.99% | -3.59%
O=[N+]([O-])c1ccc(Sc2nccn2Cc2ccccc2)c([N+](=O)[O-])c1 | 4.42% | 32.1%
Cn1c(=O)c2[nH]c(CCCc3ccc([N+](=O)[O-])cc3)nc2n(C)c1=O | -19.8% | 5.32%
CN=C1CC(SC)=C1c1ccc(C)cc1 | -10.3% | 1.69%
COc1ccc(S(=O)(=O)N2CCCC(C(=O)NCc3ccncc3)C2)cc1 (stereo unspecified) | -0.24% | 10.6%
CC(=NNc1ccc2ccccc2n1)c1ccccn1 | 83.8% (active) | 89.3% (active)
CC(=O)C1=CCC(c2ccccc2Cl)N(S(=O)(=O)c2ccc(C)cc2)C1 (stereo unspecified) | 13.9% | 15.3%
Cc1ccoc1C(=O)Nc1ccc(CC(=O)O)cc1 | 41.7% (active) | 83.4% (active)
C=CCN=C1NN=C(c2cc(C)n(CCOC)c2C)CS1 | 69.5% (active) | 86% (active)

SMILES | inhibition [1] | inhibition [2]
CC(C)=C1C2CCC1C1C(=O)N(c3nccs3)C(=O)C21 (stereo unspecified) | 12.1% | 6.16%
COC(=O)[C@]12C[C@H](CC(=O)N3CCCC3)C(=O)N(CCC3=CCCCC3)C1=C[C@H](C(C)C)O[C@@H]2C1CC1 | -0.66% | -19.4%
O=C(Cc1ccc([N+](=O)[O-])cc1)Nc1cccc(C(=O)N2CCCCC2)c1 | 13.5% | 23.7%
COCc1ccc(C(=O)N2CCC(CCC(=O)Nc3cccc(C)c3)CC2)s1 | 27.4% | 46.9% (active)
CC(C)N=C(NS(=O)(=O)c1ccccc1)C(Cl)(Cl)Cl | 7.46% | 28.2%
CCN(CC)C(=O)C1CCCN(c2ncnc3c2cnn3-c2ccc(Cl)cc2)C1 (stereo unspecified) | -32.6% | 58.8% (active)
COc1cc(/C=C/C(=O)c2ccc3c(c2)OCCO3)cc(OC)c1OC | 5.55% | 29.2%
COc1ccc(C(=O)OCC(=O)Nc2ccc3c(c2)OCCO3)c(OC)c1 | 6.79% | -39%
CC(=O)c1c(C)[nH]c(C(=O)Nc2ccc(N3CCCCCC3)cc2)c1C | -41.5% | 19.9%
Cc1cc(N/N=C/c2ccc(O)cc2)nc(NS(=O)(=O)c2ccccc2)n1 | -14.1% | 16.5%
O=C(/C=C/c1cn(-c2ccccc2)nc1-c1cccnc1)c1ccco1 | 29.5% | 39.6%
O=C(CCCN1C(=O)/C(=C/c2ccccc2Cl)SC1=S)Nc1ccccn1 | 25.5% | 43.8%
CN(c1ccc(F)cc1)S(=O)(=O)c1ccc(Cl)c(C(=O)Nc2ccncc2)c1 | -3.83% | 26.5%
CCOC(=O)C1(Cc2ccccc2)CCN(Cc2ccnc3ccccc23)CC1 | -2.44% | 14.6%
CCc1ccc(/C=C2\SC(=S)N(CCCC(=O)NC3=NCCS3)C2=O)cc1 | 41.6% (active) | 90.5% (active)
O=[N+]([O-])c1ccc(Sc2nnnn2-c2ccccc2)nc1 | 12.5% | 40.7%
